The text below walks through data of PubChem BioAssay AID493056 (National Center for Advancing Translational Sciences (NCATS), 2011).

“And” between values parts separate entries of the source, which are not always exact repeats. Identical values can stand only once. The whole screen tested about 360,000 compounds, of which about 2,400 (0.67%) were called active. The sample holds actives, similar compounds and a random draw of the others, so the mix is not that of the screen. Rule as the data show it: active = enhancement above about 30%; inactive = the rest. Where a structure was tested more than once in an assay, its records may differ in their call.

Thyrotropin-releasing hormone receptor (Homo sapiens), sequence (P34981 whole entry, looked up): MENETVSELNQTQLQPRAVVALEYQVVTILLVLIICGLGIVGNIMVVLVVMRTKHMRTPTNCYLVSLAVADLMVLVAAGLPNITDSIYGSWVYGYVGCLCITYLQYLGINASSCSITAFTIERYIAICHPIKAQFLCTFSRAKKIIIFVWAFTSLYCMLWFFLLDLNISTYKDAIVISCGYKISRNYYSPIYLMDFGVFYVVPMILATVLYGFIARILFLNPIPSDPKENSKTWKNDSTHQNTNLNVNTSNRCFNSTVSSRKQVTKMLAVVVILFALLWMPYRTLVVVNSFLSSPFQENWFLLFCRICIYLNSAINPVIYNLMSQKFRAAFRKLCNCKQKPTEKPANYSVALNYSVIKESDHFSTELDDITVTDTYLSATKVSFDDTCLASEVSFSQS

The assay has as its target Thyrotropin-releasing hormone receptor (Homo sapiens) (UniProt P34981). The assay is described as follows: qHTS for Small Molecule Agonists and Allosteric Enhancers of Human TRH Receptor: Primary Screen for Enhancers. Also: 0% is about no effect. To be noted: TRHR cells, fluo-8 calcium fluorescence, EC20 TRH enhancement; at 2 µM; stronger effect = higher value. The essentials:
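TRHR-expressing cells loaded with fluo-8 calcium dye were read kinetically (ex 480/em 530) during compound addition, then stimulated with an EC20 of TRH (10 nM final). Enhancement of the Gq-mediated intracellular calcium response was scored.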
(Quantitative high-throughput screening tests each substance at several concentrations.)
For the compound `COc1ccccc1CNC(=O)c1ccc(-n2c(C)cc3c2CCCC3)cc1`, the enhancement is -0.647% (inactive). On to `CCOC(=O)c1ccc(-n2c(CCC(=O)O)ccc2-c2ccccc2)cc1`, for which the enhancement is -12.3% (inactive) and 10.9% (inactive). As for `CC1=CC(C)(C)N(C(=O)CSc2nnc(-c3ccccc3)o2)c2ccc(C)cc21`, the enhancement is 35.8% (active). The same measure for `C#CC(C)(CC)NC(=O)Cn1nnc(-c2ccc(OCc3c(F)cccc3Cl)cc2)n1` (stereo not drawn): 1.56% (inactive); for `COc1ccc(C2(O)C(=O)Nc3ccccc32)cc1` (stereo not drawn): -4.9% (inactive). Take `COc1ccc(-c2nc(CN3CCC(C(=O)NCc4ccccc4)CC3)c(C)o2)cc1OC`: the enhancement was 3.63% (inactive). As for `CCOC(OCC)c1ccc(/C=C\c2nccc(N)n2)cc1`, the figure is 30% (active); as for `COc1ccc(-n2nc(C(=O)NCCc3ccc(Cl)cc3)c3c4ccccc4n(C)c3c2=O)cc1Cl`, -3.1% (inactive). Take `Cc1cc(OC(C)C(=O)Nc2sc3c(c2C(N)=O)CCCC3)ccc1Cl` (stereo not drawn): the enhancement is 34.9% (active). As for `CCOc1cc(-c2nnc(SCC(=O)NC3CCCCC3)nc2-c2ccc(OC)c(OCC)c2)ccc1OC`, the enhancement is -3.44% (inactive). The same measure for `Cc1ccc(C)c(N2CCN(S(=O)(=O)c3ccc4c(c3)C(C(C)C)C(=O)N4)CC2)c1` (stereo not drawn): -4.92% (inactive).

`Cc1ccccc1CSc1nc2c([nH]c3ccccc32)c(=O)n1C`: the enhancement is -2.07% (inactive). As for `O=C(CN1CCOCC1)Nc1ccccc1`, the figure is 2.28% (inactive); as for `COc1ccc(C2COC(=O)C2=N)c(NC(=O)c2ccccc2)c1` (stereo not drawn), -7.29% (inactive); as for `CCOC(=O)c1c(-c2ccc(OC)cc2)oc2ccc(OCc3ccc(C(=O)OC)cc3)cc12`, -1.96% (inactive). As for `Cc1ccccc1NC(=O)Cn1c(=O)n(CCCCC(=O)NCc2ccccc2Cl)c(=O)c2ccccc21`, the figure is 2.95% (inactive); as for `O=C(Nc1ccccc1)c1cccnc1Nc1ccccc1`, 47.9% (active); as for `CCOc1ccc(C(=O)c2cn(Cc3ccccc3OC)c3ccc(F)cc3c2=O)cc1`, -0.366% (inactive). The same measure for `CCOc1ccc(N(CC)C(=O)c2cc3c(=O)oc4ccccc4c3s2)cc1`: -1.26% (inactive); for `CC(=O)c1ccc(N2CCN(C3C(=O)c4ccccc4N3C(C)=O)CC2)cc1` (stereo not drawn): -5.78% (inactive); for `Cc1cn(C)c(CC(=O)NCc2ccccc2)c1C(=O)O`: -2.62% (inactive). Regarding `COC(=O)c1ccccc1NC(=O)c1ccc2c(=O)n3c(nc2c1)CCCCC3`, the enhancement was 1.88% (inactive).

Consider `COc1cccc(-n2cc(C(=O)NCc3cccc(Cl)c3)c3ccccc3c2=O)c1`, for which the enhancement was -3.45% (inactive). For `COc1ccccc1Nc1nc(N)nc(N)c1S(=O)(=O)c1ccccc1`, the enhancement was 2.56% (inactive).

Consider `Cc1cc(C)c(NC(=O)CCc2c(C)nc3c(c(C)nn3C(C)(C)C)c2C)c(C)c1`, for which the enhancement was 31% (active). `Cc1ccccc1OCc1ccc(-c2nc(C#N)c(N3CCCCC3)o2)o1`: the enhancement was 0.624% (inactive). The same measure for `CN1C(=O)c2cccc3c(N)ccc(c23)C1=O`: 50.3% (active); for `COc1ccc2nc(SCC(=O)Nc3c(C)cc(C)cc3C)[nH]c2c1`: 0.227% (inactive); for `CCCCCn1c(CCNC(=O)c2ccc(F)cc2)nc2ccccc21`: -6.28% (inactive). The same measure for `Cc1nc2nc(SCC(=O)NC3CCC(C)CC3)nn2c(C)c1Cc1ccccc1Cl` (stereo not drawn): 3.16% (inactive); for `CC12CCC(C(=O)N3CCN(c4ncccn4)CC3)(c3nc4ccccc4nc31)C2(C)C` (stereo not drawn): -2.73% (inactive). For `O=C(Nc1ccccc1)c1ccccc1NC(=O)C(F)(F)F`, the enhancement is -2.9% (inactive). For `COc1ccc(C(=O)N2CCC(c3nc4ccccc4o3)CC2)cc1`, the enhancement is 6.96% (inactive). As to `O=C(NC1(C(F)(F)F)N=C(c2ccccc2)N(C2CCCCC2)C1=O)c1ccccc1F` (stereo not drawn), the enhancement is -3.75% (inactive). The same measure for `CCN(CC)c1cc(NC2CCCCC2)c2c3c(onc13)-c1ccccc1C2=O`: 3.4% (inactive); for `N#Cc1nc(Nc2cc(F)cc(Cl)c2)nc(NC2CCCC2)n1`: -2.09% (inactive). Consider `CCn1c(=O)c(=O)n(CC)c2cc(N3CCCCC3)c(NC(=O)c3cccc(F)c3)cc21`, for which the enhancement was 4.18% (inactive). The same measure for `O=C(CSc1ccc(-c2cccs2)nn1)Nc1ccccc1F`: 35.3% (active); for `CCn1c(SCC(=O)N(C)C2CCS(=O)(=O)C2)nnc1-c1cccs1` (stereo not drawn): 2.93% (inactive); for `Cc1ccc(-n2cnc3cc(C(=O)NCCC4=CCCCC4)ccc32)cc1Cl`: -5.29% (inactive). On to `O=C(NCc1ccccn1)C1CCN(S(=O)(=O)c2ccc(Br)cc2)CC1`, for which the enhancement is -2.72% (inactive). The same measure for `CC(NC(=O)COc1ccccc1)C(=O)NC1=NCCS1` (stereo not drawn): 1.42% (inactive); for `COc1cc2nc(NCC(C)c3ccccc3)n3nc(-c4ccccc4)nc3c2cc1OC` (stereo not drawn): 15.5% (inactive); for `N#Cc1ncc(C(F)(F)F)cc1Oc1cccnc1`: -3.06% (inactive).

`COc1ccc(Cn2c(C(=O)O)c(CNCc3cccc(OC)c3)c3ccc(C)cc32)cc1`: the enhancement was 4.01% (inactive). The same measure for `CCOC(=O)C1CCN(c2csc3ccc(C)cc3c2=O)CC1`: -6.67% (inactive).

Consider `Cc1ccc(NC(=O)CSc2nc3c([nH]c4ccccc43)c(=O)n2-c2ccccc2)c(C)c1`, for which the enhancement was 39.6% (active). As for `COc1cc(OC)c(NC(=O)c2cnc(N3CCCC3)nc2C)cc1Cl`, the figure is 0.561% (inactive); as for `CCCOc1ccc(C(=O)Nc2ccc3oc(-c4cccc(Cl)c4Cl)nc3c2)cc1`, -0.105% (inactive); as for `Cc1ccc(C(=O)NC2CCN(C#N)CC2)cc1`, -0.515% (inactive). For `COc1ccc(OCc2n[nH]c(=S)n2N)cc1`, the enhancement is 41.1% (active).

Turning to `CN(C)S(=O)(=O)c1cccc(NC(=O)COc2ccc3ccccc3c2)c1`, the enhancement is -1.36% (inactive). Regarding `C/C(=C\c1ccco1)CN1CCC(N2CCC(C(=O)N3CCOCC3)CC2)CC1`, the enhancement was 46.7% (active).

In the case of `COc1ccc(-c2[nH]c3c(c2-c2c(-n4cccc4)n(C)c(=O)n(C)c2=O)c(=O)n(C)c(=O)n3C)cc1`, the enhancement was 31.9% (active). Regarding `CN(C)c1ccnc(Oc2ccc(F)cc2)c1C#N`, the enhancement is 4.36% (inactive). As for `CCS(=O)(=O)c1nc(S(=O)(=O)c2ccc(C)cc2)c(NCc2ccc(Cl)cc2)s1`, the figure is 0.719% (inactive); as for `O=C(COC(=O)C12CC3CC(CC(C3)C1)C2)NCc1ccco1`, -2.58% (inactive) and 33.9% (active). Take `COc1ccc(OC)c(-c2noc(N3CCN(c4cc(Cl)ccc4C)CC3)n2)c1`: the enhancement is -2.59% (inactive).
